GC-A act: GC-A (human) enzyme activation; P16066; activation, % at 10 µM; HEK293 GC-A cells, cGMP TR-FRET, EC30 ANP; 0% at EC30 ANP, 100% saturating ANP; 0.14% of 370,000 active; in the data active = activation above about 40%
NPR2 activator: GC-B (human) receptor activation; HEK293-GC-B cells, CNP EC30, cGMP TR-FRET; 0% at EC30 CNP, 100% saturating CNP; activation, % at 10 µM; 0.11% of 370,000 active;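 active = activation at 10 µM reaching about 35% in either raw or pattern-adjusted values, limit read from the data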
A3A deaminase: blocks human APOBEC3A ssDNA deamination. inhibition, % at 20 µM. 0.41% of 330,000 active. P31941. recombinant A3A, FAM/TAMRA ssDNA deamination fluorescence;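 active = at least 40% inhibition at 20 µM here, with at most 30% in a related deaminase screen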;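 note: plate controls were A3A with DMSO for no effect and wells lacking A3A enzyme for full effect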
Target sequence (P31941 whole entry, looked up): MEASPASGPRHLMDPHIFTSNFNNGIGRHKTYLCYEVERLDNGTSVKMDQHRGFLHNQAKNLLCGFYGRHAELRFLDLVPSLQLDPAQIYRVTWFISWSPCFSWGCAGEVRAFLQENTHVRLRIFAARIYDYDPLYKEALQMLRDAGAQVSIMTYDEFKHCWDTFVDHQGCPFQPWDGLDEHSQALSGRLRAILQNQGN
FAS-TE inh: blocks the thioesterase domain of human fatty acid synthase | AID 602261 | recombinant FAS-TE, OMFH fluorogenic substrate, fluorescence endpoint | inhibition, % at 15 µM | 0.67% of 360,000 active | P49327;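 active = compounds whose normalised, plate-corrected inhibition of enzyme fluorescence in the single-dose primary screen is 50% or more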;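 note: 0% = DMSO with enzyme and 100% = substrate without enzyme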
A3G deaminase: blocks human APOBEC3G single-stranded DNA deamination; recombinant A3G, ssDNA deamination FAM/TAMRA fluorescence; 0.28% of 330,000 active; Q9HC16; inhibition, % at 20 µM;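 active = inhibition of at least 40% at 20 µM, with no more than 30% in the related APOBEC3A deaminase screen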;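 note: plate controls were DMSO wells with A3G for no effect and wells lacking A3G enzyme for full effect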
Target sequence (Q9HC16 whole entry, looked up): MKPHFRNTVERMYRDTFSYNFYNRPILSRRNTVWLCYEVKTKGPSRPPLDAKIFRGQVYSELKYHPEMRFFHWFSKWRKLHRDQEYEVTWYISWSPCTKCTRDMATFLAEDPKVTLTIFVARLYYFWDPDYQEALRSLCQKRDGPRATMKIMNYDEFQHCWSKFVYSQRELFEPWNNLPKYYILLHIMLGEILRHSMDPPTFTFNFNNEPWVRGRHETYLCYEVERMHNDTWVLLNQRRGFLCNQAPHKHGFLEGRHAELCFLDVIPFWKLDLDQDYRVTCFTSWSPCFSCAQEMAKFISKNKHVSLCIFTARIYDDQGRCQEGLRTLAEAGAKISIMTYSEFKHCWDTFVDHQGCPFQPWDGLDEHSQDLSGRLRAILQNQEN
FAS-TE inh conf: confirmation of human fatty acid synthase thioesterase inhibitors | recombinant FAS-TE, OMFH fluorogenic substrate, fluorescence | inhibition, % at 15 µM | 45% of 2,300 active | shares compounds with FAS-TE inh;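 active = compounds inhibiting the enzyme by at least 50% at 15 µM in any one of the replicates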;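 note: 0% = enzyme with DMSO only and 100% = wells lacking enzyme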
The depositor's hits bear a star; / = no result given. An excerpt weighted towards active compounds, which were near 1.4% of everything screened.

SMILES | GC-A act | NPR2 activator | A3A deaminase | FAS-TE inh | A3G deaminase | FAS-TE inh conf
O=C(Cc1cccc(C(F)(F)F)c1)OCN1C(=O)c2ccccc2C1=O | -7.5 | 0.4 | 2.4 | 50.7* | 4.1 | 46.0*
O=C(COC(=O)c1ccc(F)c(S(=O)(=O)N2CCOCC2)c1)NC1CC1 | 0.4 | -9.9 | 1.3 | -4.0 | 5.7 | /
C[C@H](NC(=O)C1CCN(S(=O)(=O)c2ccccc2)CC1)C(=O)NCc1ccc(Cl)c(Cl)c1 | 1.3 | 2.3 | 2.0 | 51.6* | 3.6 | 45.8*
N#Cc1cc(F)cc(OC[C@@H](O)CN2CCC(C(O)(c3ccccc3)c3ccccc3)CC2)c1 | -20.1 | -12.5 | / | / | / | /
O=C(CN1CCCC1)OCCCc1ccccc1 | -1.4 | 1.8 | -3.5 | -6.3 | -6.2 | /
C[C@H]1[C@H](NC(=O)c2cccc(Cl)c2)CC[C@@]23CCCN2C(=O)CCC[C@@H]13 | 2.7 | -3.8 | / | / | / | /
COc1ccc([N+](=O)[O-])cc1NC(=O)CCC(=O)c1cccs1 | -1.7 | -2.1 | 2.3 | 65.0* | -1.4 | 48.5*
COc1ccc([C@@H]2[C@@H]3C(=O)N(C(C)(C)C)C(=O)[C@@H]3[C@]3(Cc4ccccc4)C(=O)N(c4cccc(Cl)c4)C(=O)N23)cc1 | -3.9 | -6.9 | -0.7 | 78.7* | -2.7 | 9.4
COc1ccc(NC(=O)/C(C#N)=C/c2ccc(-c3ccccc3C(=O)O)o2)cc1 | -0.2 | -0.4 | -5.4 | -5.5 | -11.3 | /
CCN(C(=O)COC(=O)c1ccccc1Nc1ccccc1)c1c(N)n(Cc2ccccc2)c(=O)[nH]c1=O | -5.4 | -7.6 | / | 77.4* | / | 4.2
CN(C)S(=O)(=O)c1ccc(C(=O)NNc2nc(-c3ccccc3)c3cc(Br)ccc3n2)cc1 | -14.4 | -4.3 | -1.4 | 30.5 | -10.1 | /
CN1CCCCC(NC(=O)COCc2ccccc2)C1=O (stereo not drawn) | -1.3 | -0.3 | / | / | / | /
CC(C)c1ccc(S(=O)(=O)c2nnn3c2nc(N2CCCCC2)c2ccccc23)cc1 | -0.5 | 6.0 | -2.5 | 44.7 | -2.6 | /
COc1cc(-c2nnc(SCC(=O)N3C(C)CCCC3C)o2)cc(OC)c1OC (stereo not drawn) | -1.5 | -5.2 | / | / | / | /
C=CCn1nnnc1SCC(=O)Nc1ccc(C(=O)OC)cc1 | 2.1 | -1.8 | 3.3 | -1.3 | -0.8 | /
O=C(/C=C/c1ccc(-c2ccccc2)cc1)NC1=NCCS1 | 1.9 | -5.4 | / | / | / | /
CC(C)Cn1c(O)c(N=NC(=O)c2cccc(S(=O)(=O)N3CCCCC3)c2)c2ccccc21 | 4.5 | 3.2 | 4.2 | 57.7* | -0.3 | 24.4
COC(=O)[C@]12C[C@H](CC(=O)N3CCC(c4ccccc4)CC3)C(=O)N(Cc3cccc4ccccc34)C1=C[C@H](C(C)C)O[C@@H]2C1CC1 | 4.0 | 4.7 | / | / | / | /
COC(=O)C1=C(C)N(Cc2cccc(C(F)(F)F)c2)C(=NCC2CC2)NC1c1cccc(C(F)(F)F)c1 (stereo not drawn) | -23.5 | -16.6 | / | / | / | /
CN(C)N1C(N)=C(C#N)C(c2cccc3ccccc23)C2=C1CC(c1ccccc1)CC2=O (stereo not drawn) | 2.4 | -4.2 | -4.0 | 64.9* | -9.7 | 32.5
CCC(C)n1c(=S)[nH]c2c(sc3ccc([N+](=O)[O-])cc32)c1=O (stereo not drawn) | 6.6 | 8.7 | -4.2 | 54.4* | -3.7 | 50.7*
NC(=S)NN=C1c2cc(S(=O)(=O)N3CCOCC3)ccc2-c2ccc(S(=O)(=O)N3CCOCC3)cc21 | -2.0 | -9.8 | 4.2 | 9.3 | 2.2 | /
NCCCC(C(=O)O)N(C(=O)OCc1ccccc1)C(=O)OCc1ccccc1 (stereo not drawn) | 0.1 | 7.5 | / | / | / | /
COc1ccc([C@@H]2CC(=O)[C@@H]3CN(S(=O)(=O)c4ccc(C)cc4)[C@H](c4ccccc4)C[C@@H]3N2S(=O)(=O)c2ccccc2)cc1 | 1.6 | -1.2 | / | 76.6* | / | 9.6
CN(C(=O)c1cccc(NC(=O)Cc2ccc(NC(=O)C3CCN(S(=O)(=O)c4cccc([N+](=O)[O-])c4)CC3)cc2)c1)C1CCCC1 | 2.2 | 5.2 | / | 59.2* | / | 24.9
SMILES | GC-A act | NPR2 activator | A3A deaminase | FAS-TE inh | A3G deaminase | FAS-TE inh conf
O=C(C1CCN(S(=O)(=O)c2cccnc2)CC1)N1CCN(c2ccccc2Cl)CC1 | -11.1 | 0.2 | 1.9 | -1.5 | -2.0 | /
O=C(CSc1nnc(-c2ccccc2)n1-c1ccccc1)NN=C/C=C\c1ccccc1[N+](=O)[O-] | -7.1 | -10.9 | / | / | / | /
COC(=O)C1CN(C2CC2)CCS(=O)(=O)N1Cc1cn(Cc2ccccc2)nn1 (stereo not drawn) | 4.0 | 4.5 | / | / | / | /
CCOC(=O)[C@]12CCCCC/C=C\1N(Cc1ccc(OC)cc1)C(=O)[C@H]2CC(=O)NCc1cccs1 | -8.6 | -6.8 | / | / | / | /
COc1ccc(N2C(=O)N3[C@H](c4ccc(Br)cc4)[C@@H]4C(=O)N(C(C)(C)C)C(=O)[C@@H]4[C@]3(Cc3ccccc3)C2=O)cc1 | -3.4 | -3.6 | -0.8 | 71.0* | -6.6 | 40.2
O=S1(=O)c2ccc(N3CCC[C@H]3CO)cc2O[C@@H]2CCN1C2 | 4.4 | 2.1 | / | / | / | /
O=C(Nc1ccc(Cl)cc1)N1CCN(Cc2nc3ccccc3c(=O)[nH]2)CC1 | -5.9 | -10.1 | / | / | / | /
O=C(CN1C(=O)NC2(CCCCCC2)C1=O)Nc1ccc(Cl)c([N+](=O)[O-])c1 | 1.9 | 2.9 | 0.1 | 57.9* | -1.9 | 69.7*
CCCC(=O)OCCNc1cc(Sc2nccn2C)c2nonc2c1[N+](=O)[O-] | 19.7 | 6.9 | / | 61.6* | / | 61.6*
CCC(=O)N1CCc2cc(Br)c(S(=O)(=O)NCc3ccccc3OC)cc21 | -0.9 | 0.8 | / | / | / | /
C[N+]1(CC(=O)OC2CCCCCCCCCCC2)CCCC1 | 4.3 | -3.2 | 80.1 | 1.8 | 37.0 | /
CC(C)(C)N1C(=O)[C@H]2[C@@H](c3ccc(Br)cc3)N3C(=O)N(c4cccc(Cl)c4)C(=O)[C@@]3(Cc3ccccc3)[C@H]2C1=O | -11.7 | -18.8 | -1.8 | 96.4* | -9.1 | 6.1
CCOC1=C2[C@@H](CN(S(=O)(=O)c3ccc(C)cc3)[C@H]2c2cccc3ccccc23)[C@H]2C(=O)N(c3ccccc3)C(=O)[C@H]2C1 | 5.0 | 5.9 | / | 77.1* | / | 14.0
Cc1ccccc1CN1CCCCC(NC(=O)Nc2ccccc2)C1=O (stereo not drawn) | 6.0 | -3.0 | / | / | / | /
CCn1cc(C(=O)NCc2ccc(Cl)cc2)c(=O)c2cc(S(=O)(=O)N(C)C)ccc21 | -8.8 | 4.2 | -1.4 | 64.1* | -6.9 | 76.6*
C[C@@H]1CN([C@H](C)CO)S(=O)(=O)c2ccc(C#Cc3ccccc3F)cc2O[C@@H]1CN(C)C(=O)Cc1ccccc1 | -0.1 | -6.6 | / | 69.9* | / | 41.4*
Cc1cc(S(=O)(=O)ON2C(=O)c3ccccc3C2=O)ccc1F | 40.3* | 34.7 | / | 82.2* | / | 79.2*
Fc1ccc(-c2cc3nc4c(c(N5CCOCC5)n3n2)CCCC4)cc1 | -1.9 | -9.4 | -0.9 | 20.7 | -4.2 | /
CCOc1ccc2nc(SC3CC(=O)N(c4ccccc4)C3=O)sc2c1 (stereo not drawn) | / | / | -1.7 | 9.3 | -3.2 | /
COc1cc(OC)c(N(C)C(=O)c2cc3c(s2)-c2ccccc2S(=O)(=O)C3)cc1Cl | -13.9 | -15.3 | -3.5 | 54.5* | -2.9 | 32.1
